# Reference: PubChem BioAssay (Tox21)
# Records with an inconclusive call do not appear. Entries that show only a call come without a potency. Calls of active or inactive are those of the source. The rule behind the calls is not given here. Where a SMILES comes first, the peptide text is derived from it. [ ]: non-standard residue; d: D form. pGlu = O=C1CC[C@@H](C(=O)O)N1
# Assay: qHTS assay to identify small molecule antagonists of the estrogen related receptor signaling pathway with the pleiotropic PPARgamma coactivator (PGC) from Tox21 10K library (AID 1224841); note: actives are mostly falling curves and most rising ones were filed inactive; nearly all actives have a fitted effect of over 50% in size
# Conditions: PGC/ERR reporter cell line, ONE-Glo luciferase, 18 h; series mostly up to 92.4 µM
# Excerpt: U.S. Tox21 Program National Center for Advancing Translational Sciences [NCATS] NIH Chemical Genomics Center [NCGC] U.S. Environmental Protection Agency [EPA] National Institutes of Environmental Health Sciences [NIEHS] National Toxicology Program [NTP] U.S. Food and Drug Administration [FDA] Tox21 Assay Overview: Estrogen related receptors (ERRs), the first orphan nuclear receptors discovered, play an important role in the control of cellular energy metabolism. ERRs are required for high-energy production in response to the environmental challenges. The pleiotropic PPARgamma coactivator (PGC) is a major partner of ERR and a key regulator in energy homeostasis. Together they have been implicated in the etiology of metabolic disorders such as Type 2 diabetes and metabolic syndrome. ERR-alpha was also identified as an adverse marker for breast cancer progression; ERR-alpha-positive tumors have a poor prognosis. To screen and to identify environmental compounds that perturb the ERR and PGC/ERR signaling pathways could provide valuable information for potential therapeutic or preventive measures in the treatment of metabolic disease. For identifying PGC/ERR antagonists, PGC/ERR cell line (provided by NTP) has been used to screen Tox21 10K library.
# Tox21 Assay Protocol Summary: The PGC/ERR cells were dispensed at 2,000 cells/5 ul/well in 1536-well white plates using a Multidrop dispenser. After the assay plates were incubated at a 37 C/5% CO2 incubator for 6 hours, 23 nL of compounds dissolved in DMSO, positive and negative controls or DMSO only was transferred to the assay plate by a pin tool. The plates were incubated at 37 C for 18 hours. 4 ul/well of One-Glo reagent was added into the assay plates using a Flying Reagent Dispenser. After 30-minute incubation at room temperature, the luminescence intensity in the plates was measured using a ViewLux plate reader.
# Potency is the fitted concentration of half-maximal effect.
row,SMILES,Potency
1,CC1(C)OC[C@@H](COC(=O)CCc2ccc(OC[C@@H](O)CNCCNC(=O)N3CCOCC3)cc2)O1,inactive
2,C[C@H]1C[C@H]2[C@@H]3CCC4=CC(=O)C=C[C@]4(C)[C@H]3C(=O)C[C@]2(C)[C@@]1(O)C(=O)CO,inactive
3,CCCCCCCCN1CCCC1=O,inactive
4,CN(C)CCCCCCN(C)C,inactive
5,CO[C@@]1(NC(=O)CSC[C@@H](N)C(=O)O)C(=O)N2C(C(=O)O)=C(CSc3nnnn3C)CS[C@@H]21,inactive
6,CCN(Cc1ccccc1)c1ccccc1,42.7 µM (active)
7,OCCCCCO,inactive
8,O=S(=O)(O)c1cccc(S(=O)(=O)O)c1,inactive
9,Cc1cccc(C)c1NC(=O)CC12CCCN1CCC2,inactive
10,Cc1ccc(C(=O)Nc2ccc(S(=O)(=O)O)c3cc(S(=O)(=O)O)cc(S(=O)(=O)O)c23)cc1NC(=O)c1cccc(NC(=O)Nc2cccc(C(=O)Nc3cc(C(=O)Nc4ccc(S(=O)(=O)O)c5cc(S(=O)(=O)O)cc(S(=O)(=O)O)c45)ccc3C)c2)c1,inactive
11,O=S(=O)(O)c1cccc2c(S(=O)(=O)O)cccc12,inactive
12,O=C(CO)[C@@H](O)[C@H](O)[C@@H](O)CO,inactive
13,O=C(O)CC(C(=O)O)S(=O)(=O)O (stereo not given),inactive
14,C=COCC1CCC(COC=C)CC1 (stereo not given),inactive
15,COCCOCC(OC)OC,inactive
16,CC(C)(N)C#N,inactive
17,CCOC(=O)COC(=O)c1ccccc1C(=O)OCC,inactive
18,CCOC(=O)CCC(=O)OCC,inactive
19,COc1cc(C)nc(-n2nc(C)cc2OC)n1,inactive
20,C=CCCC(=O)O,inactive

row,SMILES,Potency
1,CCCCCCC#CC(=O)OC,inactive
2,C[C@@H]1CCC[C@H](C)N1,inactive
3,NS(=O)(=O)Cc1noc2ccccc12,inactive
4,CCOC(=O)c1ccccc1,inactive
5,CC(=O)c1ccccc1[N+](=O)[O-],inactive
6,Cc1nc(C2CCCCC2)c(-c2ccc(S(N)(=O)=O)c(F)c2)o1,inactive
7,Nc1ccn([C@@H]2O[C@H](CO)[C@@H](O)[C@@H]2O)c(=O)n1,inactive
8,CC(C)c1ccc2ncccc2c1,inactive
9,CCO[Si](OCC)(OCC)c1ccccc1,inactive
10,CCCCOCCOC(=O)CCCCCCCCC(=O)OCCOCCCC,inactive
11,FB(F)F,45.4 µM (active)
12,COc1cc2c(cc1OC)-c1cc3ccc(OC)c(OC)c3c[n+]1CC2,34.7 µM (active)
13,C=CCCCCCCCCC(=O)OCC,inactive
14,CC(=O)OCC(=O)[C@@]1(O)[C@H](C)C[C@H]2[C@@H]3CCC4=CC(=O)C=C[C@]4(C)[C@@]3(F)[C@@H](O)C[C@@]21C,inactive
15,CC1=NN(c2cccc(S(=O)(=O)O)c2)C(=O)C1,inactive
16,CNCC(O)c1ccc(O)c(O)c1 (stereo not given),inactive
17,COC(=O)C1=C(C)NC(C)=C(C(=O)OC(C)C)C1c1cccc2nonc12 (stereo not given),inactive
18,CCNC(=O)[C@@H]1CCCN1C(=O)[C@H](CCCN=C(N)N)NC(=O)[C@H](CC(C)C)NC(=O)CNC(=O)[C@H](Cc1ccc(O)cc1)NC(=O)[C@H](CO)NC(=O)[C@H](Cc1c[nH]c2ccccc12)NC(=O)[C@H](Cc1cnc[nH]1)NC(=O)[C@@H]1CCC(=O)N1 ([pGlu]HWSYGLRP-NHEt),inactive
19,O=CN(CCO)CCO,inactive
20,COCCOC[C@H](CC1(C(=O)NC2CCC(C(=O)O)CC2)CCCC1)C(=O)Oc1ccc2c(c1)CCC2 (stereo not given in full),inactive
